# The supplement of paper PMC8728848
# The sample as a whole holds a higher share of the strongest signals than the screen did.
# B1: PX14375l-pdi-526-25-526 (Parabacteroides distasonis) (protein)
# chain: DEEPKSTLTDVAYYKTQSQMESNVNYLYRTGAIGSYVDFGSAYIGPFASIQEELTGYFSNSYEGQEIVCRYTRELTRQQNTMQLASKMDKVWDDCYRGINVANGAIKHMPEVPMDQATADRLTAEAKFFRAFNYFYLVKTFGAVPFYTDPYELAENMELPRTETSTIYNQIESDLKDAMNVLPEATFAANGHRITKYVAAMTLTDVYMYQHKYAEAAETVRIVVNSNHKLTTNDDLAMNSAFNKLRSTDDLDEAIYAYEYDNQISPSNWLPTYAFDGDASSNGLFGTYAITQKVHGPNDRYLNIYESNDLRRQPNQFYHWTYTNPKTGKVWNSVGNAACCWYYYDEDALLTTGRGTKDWNVYRYAEALLDAAESIAQSTGVTAEAAGYLAQVKARANMEGKTAAEIASSLQSMGKQAFIEECWTERLRELPLEFKMWDMCVRTGMFPNISETTPGQVTYIPLVGAKNASGATIKESDLLWPLSVNEIQRNPSLTQNEGYSAK
# Tests used:
# Assay in all cases: glycan array binding signal (z-score within array); higher = stronger binding
# Conditions in all cases: glycan notation: IUPAC condensed, linker removed
# [1] = target: Fuc(a1-2)Gal(b1-3)GlcNAc(b1-2)Man(a1-3)[Fuc(a1-2)Gal(b1-3)GlcNAc(b1-2)Man(a1-6)]Man(b1-4)GlcNAc(b1-4)GlcNAc
# Procedure, shortened: (§1)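 Glycan array data were curated from 3228 arrays in the Consortium for Functional Glycomics database and kept only where the protein sequence was available. Glycan names were converted to IUPAC-condensed notation, and columns mapping to the same glycan were averaged. The binding signal is a within-array Z-score, averaged across arrays of the same protein sequence at different concentrations or buffers and across linkers. Negative Z-scores can be read as non-binding.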
# [2] = target: Fuc(a1-2)Gal(b1-3)[Fuc(a1-4)]GlcNAc(b1-2)Man(a1-3)[Fuc(a1-2)Gal(b1-3)[Fuc(a1-4)]GlcNAc(b1-2)Man(a1-6)]Man(b1-4)GlcNAc(b1-4)[Fuc(a1-6)]GlcNAc(b1-4)[Fuc(a1-6)]GlcNAc
# Procedure, shortened: as §1
# [3] = target: Fuc(a1-2)Gal(b1-4)GlcNAc(b1-2)Man(a1-3)[Fuc(a1-2)Gal(b1-4)GlcNAc(b1-2)Man(a1-6)]Man(b1-4)GlcNAc(b1-4)GlcNAc
# Procedure, shortened: as §1
# [4] = target: Fuc(a1-2)Gal(b1-4)[Fuc(a1-3)]GlcNAc(b1-3)GalNAc
# Procedure, shortened: as §1
# [5] = target: Fuc(a1-2)[Gal(a1-3)]Gal(b1-3)GalNAc(b1-3)Gal(a1-4)Gal(b1-4)Glc
# Procedure, shortened: as §1
# [6] = target: Fuc(a1-2)[Gal(a1-3)]Gal(b1-3)GlcNAc(b1-2)Man(a1-3)[Fuc(a1-2)[Gal(a1-3)]Gal(b1-3)GlcNAc(b1-2)Man(a1-6)]Man(b1-4)GlcNAc(b1-4)[Fuc(a1-6)]GlcNAc
# Procedure, shortened: as §1
# [7] = target: Fuc(a1-2)[GalNAc(a1-3)]Gal(b1-3)GalNAc(a1-3)[Fuc(a1-2)]Gal(b1-4)GlcNAc
# Procedure, shortened: as §1
# [8] = target: Fuc(a1-2)[GalNAc(a1-3)]Gal(b1-3)GlcNAc(b1-2)Man(a1-3)[Fuc(a1-2)[GalNAc(a1-3)]Gal(b1-3)GlcNAc(b1-2)Man(a1-6)]Man(b1-4)GlcNAc(b1-4)GlcNAc
# Procedure, shortened: as §1
# [9] = target: Fuc(a1-2)[GalNAc(a1-3)]Gal(b1-4)GlcNAc(b1-2)Man
# Procedure, shortened: as §1
# [10] = target: Fuc(a1-2)[GalNAc(a1-3)]Gal(b1-4)GlcNAc(b1-6)GalNAc
# Procedure, shortened: as §1
# [11] = target: Fuc(a1-3)[Gal(b1-4)]GlcNAc(b1-6)GalNAc
# Procedure, shortened: as §1
# [12] = target: Fuc(b1-3)GlcNAc
# Procedure, shortened: as §1
# [13] = target: Gal(a1-3)Gal
# Procedure, shortened: as §1
# [14] = target: Gal(a1-3)Gal(b1-4)[Fuc(a1-3)]GlcNAc
# Procedure, shortened: as §1
# [15] = target: Gal(a1-4)Gal(b1-4)GlcNAc(b1-2)Man(a1-3)[Gal(a1-4)Gal(b1-4)GlcNAc(b1-2)Man(a1-6)]Man(b1-4)GlcNAc(b1-4)GlcNAc
# Procedure, shortened: as §1
# [16] = target: Gal(b1-3)GlcNAc(b1-3)Gal(b1-4)GlcNAc(b1-3)Gal(b1-4)GlcNAc(b1-2)[Gal(b1-3)GlcNAc(b1-3)Gal(b1-4)GlcNAc(b1-3)Gal(b1-4)GlcNAc(b1-6)]Man(a1-6)[Gal(b1-3)GlcNAc(b1-3)Gal(b1-4)GlcNAc(b1-3)Gal(b1-4)GlcNAc(b1-2)Man(a1-3)]Man(b1-4)GlcNAc(b1-4)[Fuc(a1-6)]GlcNAc
# Procedure, shortened: as §1
# [17] = target: Gal(b1-3)GlcNAc(b1-3)GalNAc
# Procedure, shortened: as §1
# [18] = target: Gal(b1-3)[Neu5Ac(a2-6)]GlcNAc(b1-4)Gal(b1-4)Glc
# Procedure, shortened: as §1
# [19] = target: Gal(b1-4)Gal
# Procedure, shortened: as §1
# [20] = target: Gal(b1-4)GlcNAc(b1-2)Man(a1-3)[Gal(b1-4)GlcNAc(b1-2)Man(a1-6)]Man(b1-4)GlcNAc(b1-4)[Fuc(a1-6)]GlcNAc
# Procedure, shortened: as §1
# [21] = target: Gal(b1-4)GlcNAc(b1-2)[Gal(b1-4)GlcNAc(b1-4)]Man(a1-3)[GlcNAc(b1-4)][Gal(b1-4)GlcNAc(b1-2)[Gal(b1-4)GlcNAc(b1-6)]Man(a1-6)]Man(b1-4)GlcNAc(b1-4)GlcNAc
# Procedure, shortened: as §1
# [22] = target: Gal(b1-4)GlcNAc(b1-3)Gal(b1-3)GlcNAc
# Procedure, shortened: as §1
# [23] = target: Gal(b1-4)GlcNAc(b1-3)Gal(b1-4)GlcNAc(b1-2)Man(a1-3)[Gal(b1-4)GlcNAc(b1-3)Gal(b1-4)GlcNAc(b1-2)Man(a1-6)]Man(b1-4)GlcNAc(b1-4)[Fuc(a1-6)]GlcNAc
# Procedure, shortened: as §1
# [24] = target: Gal(b1-4)GlcNAc(b1-3)Gal(b1-4)GlcNAc(b1-2)[Gal(b1-4)GlcNAc(b1-3)Gal(b1-4)GlcNAc(b1-6)]Man(a1-6)[Gal(b1-4)GlcNAc(b1-3)Gal(b1-4)GlcNAc(b1-2)Man(a1-3)]Man(b1-4)GlcNAc(b1-4)GlcNAc
# Procedure, shortened: as §1
# [25] = target: Gal(b1-4)GlcNAc(b1-3)Gal(b1-4)GlcNAc(b1-2)[Gal(b1-4)GlcNAc(b1-3)Gal(b1-4)GlcNAc(b1-6)]Man(a1-6)[Gal(b1-4)GlcNAc(b1-3)Gal(b1-4)GlcNAc(b1-2)Man(a1-3)]Man(b1-4)GlcNAc(b1-4)[Fuc(a1-6)]GlcNAc
# Procedure, shortened: as §1
# [26] = target: Gal(b1-4)GlcNAc(b1-3)Gal(b1-4)GlcNAc(b1-3)Gal(b1-4)GlcNAc(b1-3)Gal(b1-4)GlcNAc(b1-2)Man(a1-3)[Gal(b1-4)GlcNAc(b1-3)Gal(b1-4)GlcNAc(b1-3)Gal(b1-4)GlcNAc(b1-3)Gal(b1-4)GlcNAc(b1-2)Man(a1-6)]Man(b1-4)GlcNAc(b1-4)GlcNAc
# Procedure, shortened: as §1
# [27] = target: Gal(b1-4)GlcNAc(b1-3)[GlcNAc(b1-6)]Gal(b1-4)GlcNAc
# Procedure, shortened: as §1
# [28] = target: Gal3S(b1-3)[Fuc(a1-4)]GlcNAc
# Procedure, shortened: as §1
# [29] = target: Gal6S(b1-3)GlcNAc6S
# Procedure, shortened: as §1
# [30] = target: Gal6S(b1-4)GlcNAc
# Procedure, shortened: as §1
# [31] = target: GalNAc(b1-4)GlcNAc(b1-2)Man(a1-3)[GalNAc(b1-4)GlcNAc(b1-2)Man(a1-6)]Man(b1-4)GlcNAc(b1-4)GlcNAc
# Procedure, shortened: as §1
# [32] = target: GalNAc3S(b1-4)GlcNAc
# Procedure, shortened: as §1
# [33] = target: GlcNAc(b1-2)Man(a1-3)[GlcNAc(b1-2)Man(a1-6)]Man(b1-4)GlcNAc(b1-4)GlcNAc
# Procedure, shortened: as §1
# [34] = target: GlcNAc(b1-3)Gal(b1-4)GlcNAc(b1-3)Gal(b1-4)GlcNAc(b1-3)Gal(b1-4)GlcNAc(b1-2)Man(a1-3)[GlcNAc(b1-3)Gal(b1-4)GlcNAc(b1-3)Gal(b1-4)GlcNAc(b1-3)Gal(b1-4)GlcNAc(b1-2)Man(a1-6)]Man(b1-4)GlcNAc(b1-4)GlcNAc
# Procedure, shortened: as §1
# [35] = target: GlcNAc(b1-3)[GlcNAc(b1-6)]GalNAc
# Procedure, shortened: as §1
# [36] = target: GlcNAc(b1-4)GlcNAc(b1-4)GlcNAc(b1-4)GlcNAc(b1-4)GlcNAc
# Procedure, shortened: as §1
# [37] = target: Man(a1-2)Man(a1-3)[Man(a1-2)Man(a1-6)]Man
# Procedure, shortened: as §1
# [38] = target: Man(a1-2)Man(a1-3)[Man(a1-6)]Man(a1-6)[Man(a1-2)Man(a1-3)]Man(b1-4)GlcNAc(b1-4)GlcNAc
# Procedure, shortened: as §1
# [39] = target: Neu5Ac(a2-3)Gal(b1-4)GlcNAc(b1-2)Man(a1-3)[GlcNAc(b1-4)][Neu5Ac(a2-3)Gal(b1-4)GlcNAc(b1-2)Man(a1-6)]Man(b1-4)GlcNAc(b1-4)GlcNAc
# Procedure, shortened: as §1
# [40] = target: Neu5Ac(a2-3)Gal(b1-4)GlcNAc(b1-2)Man(a1-3)[Neu5Ac(a2-6)Gal(b1-4)GlcNAc(b1-2)Man(a1-6)]Man(b1-4)GlcNAc(b1-4)GlcNAc
# Procedure, shortened: as §1
# [41] = target: Neu5Ac(a2-3)Gal(b1-4)GlcNAc(b1-3)[Neu5Ac(a2-3)Gal(b1-4)GlcNAc(b1-6)]GalNAc
# Procedure, shortened: as §1
# [42] = target: Neu5Ac(a2-3)Gal(b1-4)[Fuc(a1-3)]GlcNAc(b1-3)Gal(b1-4)GlcNAc
# Procedure, shortened: as §1
# [43] = target: Neu5Ac(a2-6)Gal(b1-4)Glc
# Procedure, shortened: as §1
# [44] = target: Neu5Ac(a2-6)GalNAc(b1-4)GlcNAc6S
# Procedure, shortened: as §1
# [45] = target: Neu5Ac(a2-8)Neu5Ac(a2-8)Neu5Ac(a2-3)Gal(b1-4)Glc
# Procedure, shortened: as §1
# [46] = target: Neu5Ac(a2-8)Neu5Gc(a2-3)Gal(b1-4)GlcNAc
# Procedure, shortened: as §1
# [47] = target: Neu5Gc(a2-8)Neu5Ac(a2-3)Gal(b1-4)GlcNAc
# Procedure, shortened: as §1
# [48] = target: Neu5Gc(a2-8)Neu5Gc(a2-3)Gal(b1-4)GlcNAc(b1-3)Gal(b1-4)GlcNAc
# Procedure, shortened: as §1
binder,measurement,setting,value
B1,glycan array binding signal (z-score),[1],-0.052
same,glycan array binding signal (z-score),[2],0.236
same,glycan array binding signal (z-score),[3],3.23
same,glycan array binding signal (z-score),[4],3.32
same,glycan array binding signal (z-score),[5],-0.21
same,glycan array binding signal (z-score),[6],0.373
same,glycan array binding signal (z-score),[7],-0.255
same,glycan array binding signal (z-score),[8],2.42
same,glycan array binding signal (z-score),[9],-0.233
same,glycan array binding signal (z-score),[10],-0.22
same,glycan array binding signal (z-score),[11],2.66
same,glycan array binding signal (z-score),[12],-0.225
same,glycan array binding signal (z-score),[13],-0.181
same,glycan array binding signal (z-score),[14],-0.3
same,glycan array binding signal (z-score),[15],1.19
same,glycan array binding signal (z-score),[16],8.4
same,glycan array binding signal (z-score),[17],-0.323
same,glycan array binding signal (z-score),[18],-0.125
same,glycan array binding signal (z-score),[19],-0.301
same,glycan array binding signal (z-score),[20],0.272
same,glycan array binding signal (z-score),[21],3.87
same,glycan array binding signal (z-score),[22],-0.16
same,glycan array binding signal (z-score),[23],4.03
same,glycan array binding signal (z-score),[24],4.11
same,glycan array binding signal (z-score),[25],0.091
same,glycan array binding signal (z-score),[26],16.7
same,glycan array binding signal (z-score),[27],-0.154
same,glycan array binding signal (z-score),[28],-0.094
same,glycan array binding signal (z-score),[29],9.53
same,glycan array binding signal (z-score),[30],-0.026
same,glycan array binding signal (z-score),[31],-0.068
same,glycan array binding signal (z-score),[32],-0.071
same,glycan array binding signal (z-score),[33],-0.225
same,glycan array binding signal (z-score),[34],-0.168
same,glycan array binding signal (z-score),[35],-0.1
same,glycan array binding signal (z-score),[36],-0.095
same,glycan array binding signal (z-score),[37],-0.022
same,glycan array binding signal (z-score),[38],-0.236
same,glycan array binding signal (z-score),[39],-0.214
same,glycan array binding signal (z-score),[40],-0.134
same,glycan array binding signal (z-score),[41],-0.205
same,glycan array binding signal (z-score),[42],0.129
same,glycan array binding signal (z-score),[43],0.019
same,glycan array binding signal (z-score),[44],0.114
same,glycan array binding signal (z-score),[45],-0.12
same,glycan array binding signal (z-score),[46],2.74
same,glycan array binding signal (z-score),[47],-0.206
same,glycan array binding signal (z-score),[48],-0.201
